Measured values reported in PubChem BioAssay AID1159580 (chemical genetic matrix, 2015).
The whole screen tested about 5,500 compounds, of which about 2,000 (36%) were called active. Another 18% or so got no clear call; they are omitted. Some of the results follow. A number with no mark means an inactive call. Cut-off read from the data, not from the text of the source: active = normalized growth mostly below about 0.91 (no sharp cut-off); inconclusive = no clear call, values can overlap the other calls; inactive = mostly above about 0.92.

Assay: chemical genetic growth profiling, strain panel (AID 1159580);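 note: tested at 20 µM; growth read once vehicle control cultures reached saturation at 30 °C; 1 = growth at the plate median or of vehicle wells; lower values mean less growth of the strain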
Conditions: growth OD

Q: Which results are given for `O=C(O)CF`?
A: normalized growth (S. cerevisiae deletion strains, locus YJR043C, strain POL32, active compounds read low): 0.984; normalized growth (S. cerevisiae deletion strains, locus YJR075W, strain HOC1, active compounds read low): 0.992; normalized growth (S. cerevisiae deletion strains, locus YKL009W, strain mrt4, active compounds read low): 0.915; normalized growth (S. cerevisiae deletion strains, locus YKL068W, active compounds read low): 1.01; normalized growth (S. cerevisiae deletion strains, locus YKL085W, strain MDH1 (second series), active compounds read low): 1; normalized growth (S. cerevisiae deletion strains, locus YKL085W, strain MDH1, active compounds read low): 1; normalized growth (S. cerevisiae deletion strains, locus YKL160W, strain elf1, active compounds read low): 0.988; normalized growth (S. cerevisiae deletion strains, locus YKL190W, strain CNB1, active compounds read low): 1; normalized growth (S. cerevisiae deletion strains, locus YKR001C, strain vps1, active compounds read low): 0.976; normalized growth (S. cerevisiae deletion strains, locus YKR026C, strain gcn3, active compounds read low): 1.03; normalized growth (S. cerevisiae deletion strains, locus YKR091W, strain srl3, active compounds read low): 1.02; normalized growth (S. cerevisiae deletion strains, locus YLL001W, strain dnm1, active compounds read low): 1.02; normalized growth (S. cerevisiae deletion strains, locus YLL026W, active compounds read low): 1.01; normalized growth (S. cerevisiae deletion strains, locus YLL041C, strain sdh2, active compounds read low): 1.03; normalized growth (S. cerevisiae deletion strains, locus YLR027C, strain aat2, active compounds read low): 1.01; normalized growth (S. cerevisiae deletion strains, locus YLR039C, strain RIC1, active compounds read low): 0.997; normalized growth (S. cerevisiae deletion strains, locus YLR058C, strain SHM2, active compounds read low): 0.993; normalized growth (S. cerevisiae deletion strains, locus YLR102C, strain apc9, active compounds read low): 0.99; normalized growth (S. cerevisiae deletion strains, locus YLR221C, strain rsa3, active compounds read low): 1.03; normalized growth (S. cerevisiae deletion strains, locus YLR258W, strain gsy2, active compounds read low): 1.04; normalized growth (S. cerevisiae deletion strains, locus YLR262C, strain YPT6 (second series), active compounds read low): 1.04; normalized growth (S. cerevisiae deletion strains, locus YLR262C, strain YPT6, active compounds read low): 1.01; normalized growth (S. cerevisiae deletion strains, locus YLR268W, strain sec22, active compounds read low): 0.974; normalized growth (S. cerevisiae deletion strains, locus YLR320W, strain mms22, active compounds read low): 1.04; normalized growth (S. cerevisiae deletion strains, locus YLR330W, strain CHS5, active compounds read low): 0.991; normalized growth (S. cerevisiae deletion strains, locus YLR342W, strain FKS1 (second series), active compounds read low): 0.989; normalized growth (S. cerevisiae deletion strains, locus YLR342W, strain FKS1, active compounds read low): 1.02; normalized growth (S. cerevisiae deletion strains, locus YLR357W, strain rsc2, active compounds read low): 1.02; normalized growth (S. cerevisiae deletion strains, locus YLR370C, strain arc18, active compounds read low): 1.04; normalized growth (S. cerevisiae deletion strains, locus YLR371W, strain rom2, active compounds read low): 0.968; normalized growth (S. cerevisiae deletion strains, locus YLR384C, strain iki3, active compounds read low): 1.02; normalized growth (S. cerevisiae deletion strains, locus YLR418C, strain cdc73, active compounds read low): 1.04; normalized growth (S. cerevisiae deletion strains, locus YML016C, strain PPZ1, active compounds read low): 0.99; normalized growth (S. cerevisiae deletion strains, locus YML032C, strain rad52, active compounds read low): 0.947; normalized growth (S. cerevisiae deletion strains, locus YML120C, strain ndi1, active compounds read low): 1.04; normalized growth (S. cerevisiae deletion strains, locus YML124C, strain tub3, active compounds read low): 0.985; normalized growth (S. cerevisiae deletion strains, locus YMR058W, strain fet3, active compounds read low): 1.02; normalized growth (S. cerevisiae deletion strains, locus YMR078C, strain ctf18, active compounds read low): 0.984; normalized growth (S. cerevisiae deletion strains, locus YMR125W, strain sto1, active compounds read low): 0.986; normalized growth (S. cerevisiae deletion strains, locus YMR129W, active compounds read low): 1.02; normalized growth (S. cerevisiae deletion strains, locus YMR205C, strain PFK2, active compounds read low): 1.02; normalized growth (S. cerevisiae deletion strains, locus YMR223W, strain ubp8, active compounds read low): 0.94; normalized growth (S. cerevisiae deletion strains, locus YMR231W, strain pep5, active compounds read low): 1.02; normalized growth (S. cerevisiae deletion strains, locus YMR263W, strain SAP30, active compounds read low): 1.02; normalized growth (S. cerevisiae deletion strains, locus YMR307W, strain GAS1, active compounds read low): 0.945; normalized growth (S. cerevisiae deletion strains, locus YNL067W, strain RPL9B, active compounds read low): 1.02; normalized growth (S. cerevisiae deletion strains, locus YNL071W, strain lat1, active compounds read low): 1.03; normalized growth (S. cerevisiae deletion strains, locus YNL128W, strain TEP1, active compounds read low): 1.01; normalized growth (S. cerevisiae deletion strains, locus YNL153C, strain GIM3, active compounds read low): 1.04; normalized growth (S. cerevisiae deletion strains, locus YNL209W, strain ssb2, active compounds read low): 1.02; normalized growth (S. cerevisiae deletion strains, locus YNL233W, strain BNI4, active compounds read low): 1.02; normalized growth (S. cerevisiae deletion strains, locus YNL248C, strain rpa49, active compounds read low): 0.972; normalized growth (S. cerevisiae deletion strains, locus YNL250W, strain rad50, active compounds read low): 0.987; normalized growth (S. cerevisiae deletion strains, locus YNL271C, strain bni1, active compounds read low): 0.985; normalized growth (S. cerevisiae deletion strains, locus YNL298W, strain CLA4, active compounds read low): 0.94; normalized growth (S. cerevisiae deletion strains, locus YNL307C, strain MCK1, active compounds read low): 0.954; normalized growth (S. cerevisiae deletion strains, locus YNL322C, strain KRE1 (second series), active compounds read low): 1.02; normalized growth (S. cerevisiae deletion strains, locus YNL322C, strain KRE1, active compounds read low): 1; normalized growth (S. cerevisiae deletion strains, locus YNR049C, strain mso1, active compounds read low): 1.02; normalized growth (S. cerevisiae deletion strains, locus YNR052C, strain pop2, active compounds read low): 0.949; normalized growth (S. cerevisiae deletion strains, locus YOL006C, strain TOP1, active compounds read low): 0.988; normalized growth (S. cerevisiae deletion strains, locus YOL012C, strain htz1): 1.93; normalized growth (S. cerevisiae deletion strains, locus YOL147C, strain pex11, active compounds read low): 0.993; normalized growth (S. cerevisiae deletion strains, locus YOR001W, strain rrp6, active compounds read low): 1.03; normalized growth (S. cerevisiae deletion strains, locus YOR061W, strain CKA2, active compounds read low): 0.975; normalized growth (S. cerevisiae deletion strains, locus YOR069W, strain VPS5, active compounds read low): 0.99; normalized growth (S. cerevisiae deletion strains, locus YOR070C, strain gyp1, active compounds read low): 1.02; normalized growth (S. cerevisiae deletion strains, locus YOR080W, strain dia2, active compounds read low): 1.02; normalized growth (S. cerevisiae deletion strains, locus YOR083W, strain WHI5, active compounds read low): 0.992; normalized growth (S. cerevisiae deletion strains, locus YOR106W, strain vam3, active compounds read low): 0.998; normalized growth (S. cerevisiae deletion strains, locus YOR136W, strain idh2, active compounds read low): 0.978; normalized growth (S. cerevisiae deletion strains, locus YOR144C, strain elg1, active compounds read low): 0.987; normalized growth (S. cerevisiae deletion strains, locus YOR184W, strain ser1, active compounds read low): 0.872 (active); normalized growth (S. cerevisiae deletion strains, locus YOR265W, strain rbl2, active compounds read low): 1.02; normalized growth (S. cerevisiae deletion strains, locus YOR270C, strain vph1, active compounds read low): 1.02; normalized growth (S. cerevisiae deletion strains, locus YOR290C, strain snf2, active compounds read low): 1.02; normalized growth (S. cerevisiae deletion strains, locus YOR316C, strain cot1, active compounds read low): 0.984; normalized growth (S. cerevisiae deletion strains, locus YPL051W, strain arl3, active compounds read low): 1; normalized growth (S. cerevisiae deletion strains, locus YPL055C, strain LGE1, active compounds read low): 1.04; normalized growth (S. cerevisiae deletion strains, locus YPL078C, strain atp4, active compounds read low): 0.982; normalized growth (S. cerevisiae deletion strains, locus YPL106C, strain sse1, active compounds read low): 1.06; normalized growth (S. cerevisiae deletion strains, locus YPL240C, strain hsp82, active compounds read low): 1.02; normalized growth (S. cerevisiae deletion strains, locus YPL241C, strain CIN2, active compounds read low): 0.998; normalized growth (S. cerevisiae deletion strains, locus YPR119W, strain clb2, active compounds read low): 1; normalized growth (S. cerevisiae deletion strains, locus YPR141C, strain kar3, active compounds read low): 0.993; normalized growth (S. cerevisiae deletion strains, locus YPR163C, strain tif3, active compounds read low): 0.993; normalized growth (S. cerevisiae deletion strains, locus YPR167C, strain met16, active compounds read low): 0.99; normalized growth (S. cerevisiae deletion strains, strain wtn01, active compounds read low): 0.992; normalized growth (S. cerevisiae strains, strain wild type, active compounds read low): 0.999
